# Data from PubChem BioAssay (NCATS).
# Values joined by “and” are separate entries in the source; they are usually repeats but may differ in a detail not shown here. Identical values can stand only once. Inconclusive results are not listed. Values without a mark were called inactive. Active and inactive are the calls of the source. Calls come from the whole dose curve; as a rule, active = well fitted activation curve with a large enough effect; inconclusive = small, poorly fitted or top-dose-only effect; inactive = no such curve, though single readings can be large or run the other way.
# Biological target: Cellular tumor antigen p53 (Homo sapiens) (UniProt P04637)
# Sequence (P04637 whole entry, looked up): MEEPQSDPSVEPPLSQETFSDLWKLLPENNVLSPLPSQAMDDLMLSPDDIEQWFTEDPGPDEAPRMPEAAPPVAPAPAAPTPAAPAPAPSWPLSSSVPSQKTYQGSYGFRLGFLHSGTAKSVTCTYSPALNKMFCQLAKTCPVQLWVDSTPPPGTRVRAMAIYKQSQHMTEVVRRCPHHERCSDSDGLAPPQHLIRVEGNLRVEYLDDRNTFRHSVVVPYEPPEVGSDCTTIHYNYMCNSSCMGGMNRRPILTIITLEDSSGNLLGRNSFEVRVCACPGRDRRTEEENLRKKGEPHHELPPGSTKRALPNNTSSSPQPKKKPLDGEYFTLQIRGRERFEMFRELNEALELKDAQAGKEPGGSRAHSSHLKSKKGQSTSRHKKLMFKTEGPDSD
# Assay: Primary qHTS for small molecule compounds that upregulate eGFP-tagged delta133p53alpha (in N-terminal) cells. (AID 2060322); note: nearly all actives have a fitted effect of over 75% in size;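 for activation: cells pre-induced with doxycycline then dosed without doxycycline; series mostly up to about 56 µM; 0% = DMSO vehicle and 100% = reference activator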
# Settings: NCI-H358 eGFP-delta133p53alpha fluorescence, 24 h; activation: stronger effect = higher value
# Description: Assay Development and Screening Technology
# National Center for Advancing Translational Sciences (NCATS),
# National Institute of Health (NIH), Rockville, Maryland
# Cellular senescence (CS) is one of the hallmarks of aging and age-related diseases. Senescent cells are characterized by an irreversible growth arrest, an increase in senescence-associated beta-galactosidase (SA-beta-gal) activity and p16INK4a expression, an activation of the DNA damage response pathways, and the emergence of a senescence-associated secretory phenotype (SASP).
# Delta133p53alpha, a human/primate-specific p53 protein isoform, delays or inhibits the induction of CS and SASP in various types of human cells, including progeria-derived fibroblasts, primary normal astrocytes, and CD8+ T lymphocytes. Induction of delta133p53alpha with small molecule compounds may provide therapeutic opportunities for inhibition of senescence/SASP-associated pathologies in progeria syndromes, astrocyte-mediated neuroprotection in neurodegenerative diseases, and possibly prevention and treatment of a wider range of senescence- and aging-associated diseases.
# Here we report the development and validation of a cell-based quantitative high throughput screening (qHTS) assay in 1,536-well format. This qHTS assay uses the NCI-H358 cell line with doxycycline-inducible expression of enhanced green fluorescent protein (eGFP)-tagged delta133p53alpha, which allows efficient and highly quantitative measurement of the protein levels.
# PROTOCOL TABLE (as described by Inglese J, Shamu CE and Guy RK. 2007)
# SEQUENCE No. (e.g., 1, 2, 3, etc.); […] (e.g., Cells, Incubation, Reagent, etc.); VALUE; DESCRIPTION.
# 1; Cells; 4uL; 800 doxycycline treated cells / well in doxycycline-free media, 1536-well black, clear-bottom low base Aurora microplates.
# 2; Compounds; 23 nL; Kalypsis pin tool (Wako) equipped with 1536-well pin heads, 5-azacytidine positive control.
# 3; Incubation; 24 hr; 37C, 5% CO2; 95% relative humidity.
# 4; Aspiration; 1x; BioTek EL406 washer dispenser (Agilent).
# 5; Fixing; 3.5% paraformaldehyde, BioTek EL406 washer dispenser (Agilent).
# 6; Washing; 1x PBS; BioTek EL406 washer dispenser (Agilent).
# 7; Nuclei staining; 1:1000 dilution of Hoechst 33342 (Thermofisher), BioTek EL406 washer dispenser (Agilent).
# 8; Incubation; 20 min; in the dark at room temperature.
# 9; Washing; 2x, 1x PBS (ThermoFisher), BioTek EL406 washer dispenser (Agilent).
# 10; Reagent; 10 uL; 1x PBS per well, sealed with clear adhesive tape.
# NOTES (numbers refer to sequence numbers above).
# 1. NCI-H358 cells expressing eGFP-tagged delta133p53alpha were grown in T75 culture flasks and treated with doxycycline for 24h, at 10 ng/ml for eGFP-D133p53a cells (N-terminal cell) and 100 ng/ml for D133p53a-eGFP cells (C-terminal cells). Cells were trypsinized, counted using a Counted 3 Automated Cell Counter (Thermo Fisher), and diluted to a concentration of 200,000 cells/ml. A Multidrop Combi Reagent Dispenser (ThermoFisher) was used to dispense 800 cells/well in […] of doxycycline-free media, into 1536-well black/clear bottom low base plates (AuroraMicroplates).
# 2. After plating cells, 23 nl of compound library, DMSO vehicle control or positive control (5-azacytidine) were transferred by Pin Tool (Wako). The plate map layout was the same for each plate: (column 1) non-doxycycline treated cells + DMSO vehicle control; (column 2) doxycycline treated cells + DMSO vehicle control baseline; (column 3) doxycycline treated cells + positive control 57.5 uM final concentration 5-azacytidine; (column 4) doxycycline treated cells + serial dilution of 5-azacytidine, 16-point 1:2 titration spanning 1.8 nM to […] final concentration; (columns 5-48) doxycycline treated cells + titration of library compounds.
# 3. Cells were incubated at 37 °C, 5 % CO2, 95% RH with breathable metal lid for 24h.
# 4-10. […] After two washes, 10 ul of 1X PBS (Thermo Fisher) was dispensed to each well. Clear adhesive plate seals (VWR) were applied and plates stored at 4 °C.
# 11. […]
# Potency is the fitted concentration of half-maximal effect.
Structure (SMILES),activation,Potency
CC(=O)O[C@@H]1CC[C@@]2(C)[C@H](CC[C@@H]3[C@@H]2C[C@H](OC(C)=O)[C@]2(C)[C@@H](C(C)=O)CC[C@@H]32)C1,5%,
N[C@@]1(C(=O)O)CS(=O)(=O)[C@H]2[C@H](C(=O)O)[C@H]21,-21.5%,
COC1CC(OC2CCC3(C)C(=CCC4C3CCC3(C)C(C(C)O)CCC43O)C2)OC(C)C1OC1OC(C)C(OC2OC(COC3OC(COC4OC(CO)C(O)C(O)C4O)C(O)C(O)C3O)C(O)C(O)C2O)C(OC)C1O (stereo not given),-23.7%,
Cn1c(=O)c(F)c(Nc2ccc(I)cc2F)c2c(=O)n(C[C@@H](O)CO)cnc21,15.6%,
Clc1ccc2c(c1)Nc1ccccc1S2,20.9%,
CC1(C)[C@@H](O)CC[C@]2(C)[C@H]3C(=O)C=C4[C@@H]5C[C@@](C)(C(=O)O)CC[C@]5(C)CC[C@@]4(C)[C@]3(C)CC[C@@H]12,29.7%,
COC(=O)C1=COC(OC2OC(CO)C(O)C(O)C2O)C2C(C)C(OC(C)=O)C(OC(=O)c3ccccc3)C12 (stereo not given),-6.87%,
O=C(O)c1ccccn1,17.6%,
O=C(O)c1cc([N+](=O)[O-])ccc1NCCCc1ccccc1,-7.19%,
CC1=CC2/C=C(\C)CCC3OC(C)(C)OC3CCC(=O)C23C(=O)NC(CC(C)C)C3C1C (stereo not given),-10.7%,
C=C1CCC2C(C)(C)CCC[C@]2(C)[C@H]1C/C=C(\CO)C(=O)C(=O)O (stereo not given in full),-6.87%,
Cc1ncc([N+](=O)[O-])n1C,-0.565%,
OC[C@@]1(O)CO[C@H](OC[C@H]2O[C@@H](OCCc3ccccc3)[C@H](O)[C@@H](O)[C@@H]2O)[C@@H]1O,-10.7%,
C/C(=C\CCC(C)CCO)C(=O)O[C@@H]1[C@@H](O)[C@H](OC2OC=C(C(=O)O)C3CCC(C)(O)C23)O[C@H](CO)[C@H]1O (stereo not given in full),13.4%,
Cc1nc2sc(C(=O)NCc3ccncc3)c(N)c2c(C)c1Cl,11%,
C[C@@]1(O)[C@H](O)[C@@H](CO)O[C@H]1n1ccc(N)nc1=O,0.333%,
CC(C)(O)CNc1nc(Nc2ccnc(C(F)(F)F)c2)nc(-c2cccc(C(F)(F)F)n2)n1,-5% and -21.6%,
O=C(NNc1ccccc1)c1ccncc1,-8.33%,
CCc1cc2c(cc1N1CCC(N3CCOCC3)CC1)C(C)(C)c1[nH]c3cc(C#N)ccc3c1C2=O,46.2%,
CC1(C)CC[C@]2(C(=O)O)CC[C@]3(C)C(=CCC4[C@@]5(C)CC[C@H](O[C@H]6O[C@H](C(=O)O)[C@@H](O)[C@H](O[C@@H]7O[C@H](CO)[C@H](O)[C@H](O)[C@H]7O)[C@H]6O)C(C)(C)C5CC[C@]43C)[C@@H]2C1 (stereo not given in full),-5.36%,

Structure (SMILES),activation,Potency
CC[C@H]1OC(=O)[C@H](C)[C@@H](O[C@H]2C[C@@](C)(OC)[C@@H](O)[C@H](C)O2)[C@H](C)[C@@H](O[C@@H]2O[C@H](C)C[C@H](N(C)C)[C@@H]2O)[C@](C)(O)C[C@@H](C)CN(C)[C@H](C)[C@@H](O)[C@]1(C)O,2.23%,
C=C1C(=O)O[C@@H]2C[C@H](C)C3=CC(=O)[C@H](O)[C@@]3(C)C[C@H]12,,30.1 µM (active)
CCCCCCCC(=O)OCC(COC(=O)CCCCCCC)OC(=O)CCCCCCC,-13.4%,
CC(C)(C)OC(=O)c1ncn2c1C(C)(C)Nc1ccccc1-2,-12.5%,
Cc1cc2c(cc1S(N)(=O)=O)S(=O)(=O)CCC2,-27.6%,
CC(=O)OC1C(C)C2C(OC3OC(CO)C(O)C(O)C3O)OC=C(C(=O)O)C2C1OC(=O)c1ccccc1 (stereo not given),5.34%,
C=C1CCC2C(C)(C)C(O)CCC2(C)C1CCC(C)CCOC(C)=O (stereo not given),5.36%,
CC(=O)C1(C)CCC2C3C=C(C)C4=CC(=O)CCC4(C)C3CCC21C (stereo not given),-17%,
O=C(c1ccccc1)c1c(O)cc(O)cc1O[C@@H]1O[C@H](CO)[C@@H](O)[C@H](O)[C@H]1O,-13%,
Nc1ncnc2c1c(-c1ccc(Cl)cc1)nn2-c1cccc(-c2cnnn2Cc2cccc(-c3ccccc3)c2)c1,8.04%,
N[C@@H](CC(=O)Nc1ccc(Oc2cc(F)c(F)cc2Br)cc1)C(=O)O,-8.11%,
COc1cc(Nc2ccc([N+](=O)[O-])cc2C(=O)O)cc2ccccc12,-11.9%,
C/C=C/C=C/C(CC(=O)O)Nc1ccc(C=O)cc1 (stereo not given),-13.7%,
CCNC1(C(N)=O)CCN(c2ncnc3c2nc(-c2ccccc2Cl)n3-c2ccc(Cl)cc2)CC1,0.477%,
CN1CCc2cc(Cl)c(O)cc2[C@@H](c2ccccc2)C1,-19.2%,
COc1cc(/C=C/c2cc(O)cc(O[C@@H]3O[C@H](CO)[C@@H](O)[C@H](O)[C@H]3O)c2)ccc1O,7.63%,
CCN(CC)CC(=O)Nc1c(C)cccc1C(=O)OC,-9.21%,
COc1cc(OC)c(C(=O)CCCN2CCCC2)c(OC)c1,-15.1% and 2.07%,
CSc1nc2cc(Oc3cccc(Cl)c3Cl)c(Cl)cc2[nH]1,-40.2%,
CC(C)C[C@@H]1[C@H](c2ccccc2)OC(=O)N1CCCN1CCCCCC1,1.67%,
